# Data taken from paper PMC7862700, “An all-to-all approach to the identification of sequence-specific readers for epigenetic DNA modifications on cytosine”.
# What was measured:
# Experiment in all cases: DAPPL (digital affinity profiling via proximity ligation, sequencing); 10 mM Tris-HCl pH 7.5, 50 mM NaCl, 1 mM DTT, 4% glycerol, room temperature, 30 min; GST-TFs on glutathione beads, 16-mer random dsDNA library, 0.1% formaldehyde crosslink after washing; high values mean tight binding
# FEV = target: T1, FEV (Homo sapiens, UniProt Q99581 1-238); settings: protein: recombinant; tags: N-terminal GST; dsDNA, one strand shown
# T1 sequence: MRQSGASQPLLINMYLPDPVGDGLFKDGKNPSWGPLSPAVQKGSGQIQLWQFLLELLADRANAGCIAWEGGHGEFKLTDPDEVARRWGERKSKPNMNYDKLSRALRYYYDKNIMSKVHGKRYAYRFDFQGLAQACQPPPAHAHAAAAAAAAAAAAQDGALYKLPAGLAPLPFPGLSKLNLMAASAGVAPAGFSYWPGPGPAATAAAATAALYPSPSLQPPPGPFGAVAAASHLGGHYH
# Method in brief: (§1)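 GST fusions of human transcription factors were expressed in yeast and captured with glutathione beads. Once given DNA barcodes and pooled alongside a tag-only sample, they were incubated for 30 min at room temperature with 200 nmole of a random double-stranded 16-mer DNA library in Tris/NaCl/DTT/glycerol buffer, then washed, crosslinked (0.1% formaldehyde), proximity-ligated, PCR-amplified and sequenced on an Illumina NextSeq500. The binding signal of each hexamer is its read frequency for a factor divided by its frequency for the tag-only sample.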
# ETV5 = ETV5 (Homo sapiens, UniProt P41161 1-510); settings: protein: recombinant; tags: N-terminal GST; dsDNA, one strand shown
# Method in brief: as §1
# HSF1 = HSF1 (Homo sapiens, UniProt Q00613 1-529); settings: protein: recombinant; tags: N-terminal GST; chain copies: 3; dsDNA, one strand shown
# Method in brief: as §1
# SPIC = target: T2, SPIC (Homo sapiens, UniProt Q8N5J4 1-248); settings: protein: recombinant; tags: N-terminal GST; dsDNA, one strand shown
# T2 sequence: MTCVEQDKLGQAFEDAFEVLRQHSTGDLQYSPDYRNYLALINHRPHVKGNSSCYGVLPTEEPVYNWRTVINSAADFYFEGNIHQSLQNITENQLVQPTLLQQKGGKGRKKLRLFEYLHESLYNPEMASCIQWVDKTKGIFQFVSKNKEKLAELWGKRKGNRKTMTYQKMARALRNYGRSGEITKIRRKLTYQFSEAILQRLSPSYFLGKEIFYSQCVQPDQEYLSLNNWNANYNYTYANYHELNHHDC
# Method in brief: as §1
# ELF4 = ELF4 (Homo sapiens, UniProt Q99607 1-663); settings: protein: recombinant; tags: N-terminal GST; dsDNA, one strand shown
# Method in brief: as §1
# ETV2 = target: T3, ETV2 (Homo sapiens, UniProt O00321 1-342); settings: protein: recombinant; tags: N-terminal GST; dsDNA, one strand shown
# T3 sequence: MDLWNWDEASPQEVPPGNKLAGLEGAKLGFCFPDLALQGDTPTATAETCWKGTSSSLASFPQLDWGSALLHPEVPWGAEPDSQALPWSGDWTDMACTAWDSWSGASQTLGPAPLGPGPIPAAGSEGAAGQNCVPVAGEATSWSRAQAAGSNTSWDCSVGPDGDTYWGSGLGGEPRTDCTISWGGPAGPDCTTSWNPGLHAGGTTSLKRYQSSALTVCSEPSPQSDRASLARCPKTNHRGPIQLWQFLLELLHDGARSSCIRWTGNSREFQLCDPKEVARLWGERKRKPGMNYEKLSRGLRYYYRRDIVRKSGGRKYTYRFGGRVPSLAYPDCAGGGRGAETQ
# Method in brief: as §1
# ELF3 = target: T4, ELF3 (Homo sapiens, UniProt P78545 1-371); settings: protein: recombinant; tags: N-terminal GST; dsDNA, one strand shown
# T4 sequence: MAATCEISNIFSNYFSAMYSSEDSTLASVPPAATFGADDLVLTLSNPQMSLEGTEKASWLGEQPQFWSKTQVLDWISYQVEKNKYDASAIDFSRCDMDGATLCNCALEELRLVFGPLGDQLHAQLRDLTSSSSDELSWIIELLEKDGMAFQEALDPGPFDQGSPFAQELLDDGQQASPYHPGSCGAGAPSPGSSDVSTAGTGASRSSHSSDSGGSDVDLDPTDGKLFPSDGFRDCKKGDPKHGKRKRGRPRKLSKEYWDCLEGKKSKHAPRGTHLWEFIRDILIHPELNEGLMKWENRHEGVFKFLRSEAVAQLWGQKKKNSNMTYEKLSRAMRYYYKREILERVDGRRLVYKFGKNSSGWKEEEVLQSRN
# Method in brief: as §1
# ETV1 = ETV1 (Homo sapiens, UniProt P50549 1-477); settings: protein: recombinant; tags: N-terminal GST; dsDNA, one strand shown
# Method in brief: as §1
# ERF = target: T5, ERF (Homo sapiens, UniProt P50548 1-548); settings: protein: recombinant; tags: N-terminal GST; dsDNA, one strand shown
# T5 sequence: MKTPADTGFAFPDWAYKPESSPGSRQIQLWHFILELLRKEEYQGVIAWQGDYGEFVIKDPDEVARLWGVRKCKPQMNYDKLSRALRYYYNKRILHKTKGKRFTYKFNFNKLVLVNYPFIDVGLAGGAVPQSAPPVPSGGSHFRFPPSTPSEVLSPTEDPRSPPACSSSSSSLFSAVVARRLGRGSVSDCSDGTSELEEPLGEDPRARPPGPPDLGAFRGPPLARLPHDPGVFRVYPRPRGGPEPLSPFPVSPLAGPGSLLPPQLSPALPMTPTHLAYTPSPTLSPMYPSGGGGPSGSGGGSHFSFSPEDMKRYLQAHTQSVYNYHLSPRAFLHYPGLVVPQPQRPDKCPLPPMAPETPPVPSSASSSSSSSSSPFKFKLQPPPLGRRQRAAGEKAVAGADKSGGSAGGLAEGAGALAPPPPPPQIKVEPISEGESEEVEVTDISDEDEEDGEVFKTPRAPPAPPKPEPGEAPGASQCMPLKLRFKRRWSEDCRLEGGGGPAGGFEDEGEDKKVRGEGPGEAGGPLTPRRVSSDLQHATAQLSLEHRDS
# Method in brief: as §1
# ETV3L = target: T6, ETV3L (Homo sapiens, UniProt Q6ZN32 1-361); settings: protein: recombinant; tags: N-terminal GST; dsDNA, one strand shown
# T6 sequence: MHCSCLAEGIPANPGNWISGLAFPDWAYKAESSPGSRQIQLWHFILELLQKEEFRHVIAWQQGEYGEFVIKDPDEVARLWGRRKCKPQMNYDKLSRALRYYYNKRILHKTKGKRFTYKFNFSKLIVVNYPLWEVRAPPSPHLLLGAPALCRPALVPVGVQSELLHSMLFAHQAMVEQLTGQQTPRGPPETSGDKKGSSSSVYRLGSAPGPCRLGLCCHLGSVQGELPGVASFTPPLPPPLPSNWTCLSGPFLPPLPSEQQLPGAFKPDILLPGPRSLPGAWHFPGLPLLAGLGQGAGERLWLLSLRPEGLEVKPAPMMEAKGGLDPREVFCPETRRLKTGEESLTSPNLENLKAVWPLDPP
# Method in brief: as §1
# ETS2 = target: T7, ETS2 (Homo sapiens, UniProt P15036 1-469); settings: protein: recombinant; tags: N-terminal GST; dsDNA, one strand shown
# T7 sequence: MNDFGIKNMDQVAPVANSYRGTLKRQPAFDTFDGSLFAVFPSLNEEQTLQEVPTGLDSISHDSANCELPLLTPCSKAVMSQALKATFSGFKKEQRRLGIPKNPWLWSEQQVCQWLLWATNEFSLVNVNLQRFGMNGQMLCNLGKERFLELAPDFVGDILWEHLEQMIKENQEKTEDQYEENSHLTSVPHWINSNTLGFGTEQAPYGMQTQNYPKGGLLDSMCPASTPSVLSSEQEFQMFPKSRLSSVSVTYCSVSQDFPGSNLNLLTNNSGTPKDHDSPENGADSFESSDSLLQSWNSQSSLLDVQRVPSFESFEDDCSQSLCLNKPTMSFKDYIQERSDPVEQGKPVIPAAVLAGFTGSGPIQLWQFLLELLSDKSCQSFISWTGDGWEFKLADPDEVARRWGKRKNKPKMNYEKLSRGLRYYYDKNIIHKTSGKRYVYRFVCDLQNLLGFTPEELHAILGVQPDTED
# Method in brief: as §1
# SPDEF = target: T8, SPDEF (Homo sapiens, UniProt O95238 1-335); settings: protein: recombinant; tags: N-terminal GST; dsDNA, one strand shown
# T8 sequence: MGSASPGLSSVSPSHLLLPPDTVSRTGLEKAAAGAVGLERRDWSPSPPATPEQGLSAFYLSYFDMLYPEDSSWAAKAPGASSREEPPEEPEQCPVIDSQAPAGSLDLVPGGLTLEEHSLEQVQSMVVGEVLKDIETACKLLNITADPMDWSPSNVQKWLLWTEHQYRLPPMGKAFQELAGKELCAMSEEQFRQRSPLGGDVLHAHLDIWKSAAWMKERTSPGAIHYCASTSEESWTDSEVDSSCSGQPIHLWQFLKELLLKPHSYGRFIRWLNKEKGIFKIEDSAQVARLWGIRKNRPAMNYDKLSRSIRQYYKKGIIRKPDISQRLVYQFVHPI
# Method in brief: as §1
# ETV7 = target: T9, ETV7 (Homo sapiens, UniProt Q9Y603 1-341); settings: protein: recombinant; tags: N-terminal GST; dsDNA, one strand shown
# T9 sequence: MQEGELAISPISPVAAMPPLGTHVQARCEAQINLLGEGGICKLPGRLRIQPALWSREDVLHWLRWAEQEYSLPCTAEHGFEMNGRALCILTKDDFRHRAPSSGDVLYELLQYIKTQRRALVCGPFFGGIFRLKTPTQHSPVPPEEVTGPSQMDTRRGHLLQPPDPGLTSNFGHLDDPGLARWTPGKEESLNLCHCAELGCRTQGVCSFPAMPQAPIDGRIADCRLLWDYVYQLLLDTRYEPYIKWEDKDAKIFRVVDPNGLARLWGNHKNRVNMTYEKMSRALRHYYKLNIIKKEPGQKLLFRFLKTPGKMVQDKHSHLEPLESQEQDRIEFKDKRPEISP
# Method in brief: as §1
# ELF5 = target: T10, ELF5 (Homo sapiens, UniProt Q9UKW6-2 1-255); settings: protein: recombinant; tags: N-terminal GST; dsDNA, one strand shown
# T10 sequence: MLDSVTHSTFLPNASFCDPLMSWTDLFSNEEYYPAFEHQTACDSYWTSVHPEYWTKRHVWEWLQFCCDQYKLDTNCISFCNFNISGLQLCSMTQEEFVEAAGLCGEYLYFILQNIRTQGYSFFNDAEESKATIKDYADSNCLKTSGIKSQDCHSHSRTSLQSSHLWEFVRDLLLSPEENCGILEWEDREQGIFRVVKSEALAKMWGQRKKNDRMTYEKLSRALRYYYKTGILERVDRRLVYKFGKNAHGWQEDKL
# Method in brief: as §1
# ETV3 = target: T11, ETV3 (Homo sapiens, UniProt P41162-2 1-143); settings: protein: recombinant; tags: N-terminal GST; dsDNA, one strand shown
# T11 sequence: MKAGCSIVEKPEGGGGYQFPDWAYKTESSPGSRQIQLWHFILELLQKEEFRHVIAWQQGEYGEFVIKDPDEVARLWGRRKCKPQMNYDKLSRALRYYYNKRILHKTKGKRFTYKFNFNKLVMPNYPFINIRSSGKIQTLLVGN
# Method in brief: as §1
# ETV6 = ETV6 (Homo sapiens, UniProt P41212 1-452); settings: protein: recombinant; tags: N-terminal GST; dsDNA, one strand shown
# Method in brief: as §1
# Sequence of ETV6 (P41212 whole entry): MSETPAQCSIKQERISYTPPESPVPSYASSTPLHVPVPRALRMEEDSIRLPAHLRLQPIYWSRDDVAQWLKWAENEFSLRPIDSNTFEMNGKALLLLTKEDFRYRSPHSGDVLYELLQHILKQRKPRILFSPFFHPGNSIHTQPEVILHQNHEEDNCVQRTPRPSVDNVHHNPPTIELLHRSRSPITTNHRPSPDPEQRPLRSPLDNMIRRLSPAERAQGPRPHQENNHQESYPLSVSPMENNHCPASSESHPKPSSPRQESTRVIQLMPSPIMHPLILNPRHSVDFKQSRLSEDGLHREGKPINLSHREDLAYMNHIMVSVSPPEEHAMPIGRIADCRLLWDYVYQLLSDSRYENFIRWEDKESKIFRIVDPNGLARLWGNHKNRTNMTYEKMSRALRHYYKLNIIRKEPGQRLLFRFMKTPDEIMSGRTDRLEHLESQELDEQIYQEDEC
# Sequence of HSF1 (Q00613 whole entry): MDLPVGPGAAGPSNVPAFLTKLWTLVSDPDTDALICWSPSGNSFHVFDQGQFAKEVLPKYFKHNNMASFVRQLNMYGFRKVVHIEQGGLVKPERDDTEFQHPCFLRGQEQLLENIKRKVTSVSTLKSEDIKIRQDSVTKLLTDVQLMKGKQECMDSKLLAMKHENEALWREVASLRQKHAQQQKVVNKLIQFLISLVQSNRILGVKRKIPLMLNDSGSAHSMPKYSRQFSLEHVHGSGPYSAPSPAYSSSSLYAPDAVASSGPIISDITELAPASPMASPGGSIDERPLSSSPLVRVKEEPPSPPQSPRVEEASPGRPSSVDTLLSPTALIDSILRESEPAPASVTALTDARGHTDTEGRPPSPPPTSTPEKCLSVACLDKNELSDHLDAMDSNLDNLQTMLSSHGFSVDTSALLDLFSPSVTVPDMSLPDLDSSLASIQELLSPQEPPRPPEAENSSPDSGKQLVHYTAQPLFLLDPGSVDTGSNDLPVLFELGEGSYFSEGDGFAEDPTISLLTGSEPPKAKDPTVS
# Sequence of ELF4 (Q99607 whole entry): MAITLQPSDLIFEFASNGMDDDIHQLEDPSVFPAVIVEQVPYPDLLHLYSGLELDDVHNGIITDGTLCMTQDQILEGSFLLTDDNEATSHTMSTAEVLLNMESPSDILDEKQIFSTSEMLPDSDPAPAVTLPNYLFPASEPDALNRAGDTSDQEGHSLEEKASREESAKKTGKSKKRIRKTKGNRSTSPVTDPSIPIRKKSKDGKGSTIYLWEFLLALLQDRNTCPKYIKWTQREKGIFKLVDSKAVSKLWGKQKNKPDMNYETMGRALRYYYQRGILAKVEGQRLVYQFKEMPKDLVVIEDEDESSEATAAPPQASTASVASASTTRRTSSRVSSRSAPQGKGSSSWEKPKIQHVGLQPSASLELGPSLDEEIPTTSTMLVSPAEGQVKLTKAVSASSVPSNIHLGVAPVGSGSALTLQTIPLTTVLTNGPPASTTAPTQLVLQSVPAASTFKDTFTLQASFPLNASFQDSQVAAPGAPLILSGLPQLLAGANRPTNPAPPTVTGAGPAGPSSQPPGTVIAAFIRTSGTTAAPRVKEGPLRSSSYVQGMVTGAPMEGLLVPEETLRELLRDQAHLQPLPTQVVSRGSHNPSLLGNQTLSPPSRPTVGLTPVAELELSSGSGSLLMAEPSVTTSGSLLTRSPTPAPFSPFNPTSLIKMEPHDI
# Sequence of ETV1 (P50549 whole entry): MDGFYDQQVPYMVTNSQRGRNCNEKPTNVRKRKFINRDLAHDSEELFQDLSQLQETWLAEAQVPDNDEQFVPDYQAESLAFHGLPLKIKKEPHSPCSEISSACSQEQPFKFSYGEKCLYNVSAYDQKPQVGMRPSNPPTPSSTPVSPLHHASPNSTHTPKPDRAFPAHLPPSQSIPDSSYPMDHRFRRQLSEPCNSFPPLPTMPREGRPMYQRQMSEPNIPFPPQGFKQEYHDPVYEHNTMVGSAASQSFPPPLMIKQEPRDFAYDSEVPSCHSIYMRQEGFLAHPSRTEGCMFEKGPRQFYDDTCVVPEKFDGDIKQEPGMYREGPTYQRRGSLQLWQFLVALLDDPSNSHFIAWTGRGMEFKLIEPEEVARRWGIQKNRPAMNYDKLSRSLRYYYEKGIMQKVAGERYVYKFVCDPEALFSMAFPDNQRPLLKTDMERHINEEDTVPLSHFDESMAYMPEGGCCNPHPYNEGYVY
# Sequence of ETV5 (P41161 whole entry): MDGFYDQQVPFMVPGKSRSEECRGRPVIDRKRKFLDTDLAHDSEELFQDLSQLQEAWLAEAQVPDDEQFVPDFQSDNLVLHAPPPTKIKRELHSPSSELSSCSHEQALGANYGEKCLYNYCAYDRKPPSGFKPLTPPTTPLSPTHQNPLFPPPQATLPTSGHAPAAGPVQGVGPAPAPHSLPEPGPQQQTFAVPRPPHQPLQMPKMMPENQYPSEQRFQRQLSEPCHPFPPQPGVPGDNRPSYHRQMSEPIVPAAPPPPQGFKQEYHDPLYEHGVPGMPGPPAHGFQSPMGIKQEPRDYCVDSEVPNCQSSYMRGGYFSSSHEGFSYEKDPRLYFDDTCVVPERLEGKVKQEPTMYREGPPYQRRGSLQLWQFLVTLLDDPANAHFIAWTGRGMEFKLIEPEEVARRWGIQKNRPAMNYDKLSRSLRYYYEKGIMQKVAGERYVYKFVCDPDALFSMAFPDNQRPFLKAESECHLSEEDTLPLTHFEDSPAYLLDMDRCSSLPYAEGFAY
sequence,measurement,setting,value
CACAAA,binding signal,FEV,"1.09 fold enrichment (6-mer frequency, TF over GST control)"
same,binding signal,ETV5,"1.11 fold enrichment (6-mer frequency, TF over GST control)"
same,binding signal,HSF1,"1.02 fold enrichment (6-mer frequency, TF over GST control)"
same,binding signal,SPIC,"1.07 fold enrichment (6-mer frequency, TF over GST control)"
same,binding signal,ELF4,"1.11 fold enrichment (6-mer frequency, TF over GST control)"
same,binding signal,ETV2,"1.09 fold enrichment (6-mer frequency, TF over GST control)"
same,binding signal,ELF3,"1.1 fold enrichment (6-mer frequency, TF over GST control)"
same,binding signal,ETV1,"1.03 fold enrichment (6-mer frequency, TF over GST control)"
same,binding signal,ERF,"1.18 fold enrichment (6-mer frequency, TF over GST control)"
same,binding signal,ETV3L,"1.16 fold enrichment (6-mer frequency, TF over GST control)"
same,binding signal,ETS2,"1.16 fold enrichment (6-mer frequency, TF over GST control)"
same,binding signal,SPDEF,"1.12 fold enrichment (6-mer frequency, TF over GST control)"
same,binding signal,ETV7,"1.01 fold enrichment (6-mer frequency, TF over GST control)"
same,binding signal,ELF5,"1.1 fold enrichment (6-mer frequency, TF over GST control)"
same,binding signal,ETV3,"1.09 fold enrichment (6-mer frequency, TF over GST control)"
same,binding signal,ETV6,"1.08 fold enrichment (6-mer frequency, TF over GST control)"
